Experimental findings from PubChem BioAssay (EPA / NIEHS) are described below.

What is called AC50 is the concentration giving half of the maximal activity seen.

Activity calls are given as the source filed them. How the source made its calls: active means hit-call score of the fitted dose curve at least 0.9, where 1 is the maximum; inactive means score below 0.9.

Common to all, as to settings: mRNA level, 48 h; actives raise or lower the signal
Read-out in experiment [1]: Cytochrome P450 3A4 (Homo sapiens) (UniProt P08684)
Briefly: LTEA_HepaRG_CYP3A4: Life Technologies and Expression Analysis (LTEA) Assay for CYP3A4 using HepaRG (AID 2283487). Summed up:
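Differentiated HepaRG cells, plated 48 h, then dosed 48 h in serum-free induction medium with 0.5% DMSO, 8 half-log concentrations up to 100 uM, duplicate. CYP3A4 mRNA by qRT-PCR, normalized to ACTB/GAPDH/POLR2A; bidirectional fit versus DMSO.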

Read-out in experiment [2]: DNA damage-inducible transcript 3 (DDIT3), DDIT3 (gene 1649)
Briefly: LTEA_HepaRG_DDIT3: Life Technologies and Expression Analysis (LTEA) Assay for DNA damage-inducible transcript 3 (DDIT3) using HepaRG (AID 2283488). Summed up: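 Differentiated human HepaRG cells in serum-free induction medium were exposed in duplicate for 48 h to 8 concentrations (top 100 uM, half-log steps, 0.5% DMSO). DDIT3 mRNA measured by TaqMan qRT-PCR, normalized to ACTB/GAPDH/POLR2A; bidirectional fit versus DMSO.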

Read-out in experiment [3]: Pro-epidermal growth factor (Homo sapiens) (UniProt P01133)
Nature of the experiment: LTEA_HepaRG_EGF: Life Technologies and Expression Analysis (LTEA) Assay for Epidermal growth factor (EGF) using HepaRG (AID 2283489). Summed up:
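Concentration-response mRNA assay: HepaRG cells dosed 48 h (max 100 uM, 0.5% DMSO), EGF measured by qRT-PCR and normalized to ACTB/GAPDH/POLR2A.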

Read-out in experiment [4]: Early growth response protein 1 (EGR1) transcription factor, EGR1 (gene 1958)
Nature of the experiment: LTEA_HepaRG_EGR1: Life Technologies and Expression Analysis (LTEA) Assay for Early growth response protein 1 (EGR1) transcription factor using HepaRG (AID 2283490). Summed up: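 Read-out is EGR1 mRNA level by qRT-PCR, normalized to three housekeeping genes and analysed for gain or loss of signal against 0.5% DMSO. Source cells: human HepaRG, treated 48 h at up to 100 uM in half-log dilutions.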

Read-out in experiment [5]: Ezrin (EZR), EZR (gene 7430)
Nature of the experiment: LTEA_HepaRG_EZR: Life Technologies and Expression Analysis (LTEA) Assay for Ezrin (EZR) using HepaRG (AID 2283491). The method in brief:
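EZR transcript levels came from Fluidigm qRT-PCR and were normalized to three housekeeping genes after 48 h chemical exposure of HepaRG cells. Dosing used an 8-point half-log series with a 100 uM top concentration in 0.5% DMSO, tested in duplicate; both directions were fitted versus vehicle.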

Read-out in experiment [6]: Cytochrome P450 3A7 (Homo sapiens) (UniProt P24462)
Nature of the experiment: LTEA_HepaRG_CYP3A7: Life Technologies and Expression Analysis (LTEA) Assay for CYP3A7 using HepaRG (AID 2283492). The method in brief:
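qRT-PCR of CYP3A7 in HepaRG lysates after 48 h treatment; concentration-response (8 points, max 100 uM) analysed bidirectionally relative to 0.5% DMSO controls.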

Read-out in a further experiment: CYP3A5 (gene 1577)
Briefly: LTEA_HepaRG_CYP3A5: Life Technologies and Expression Analysis (LTEA) Assay for CYP3A5 using HepaRG (AID 2283493). The method in brief:
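Differentiated HepaRG cells in serum-free induction medium were dosed 48 h with test chemicals (8-point half-log series, top 100 uM, 0.5% DMSO, duplicate). CYP3A5 mRNA measured by qRT-PCR, normalized to ACTB, GAPDH, POLR2A; bidirectional fit versus DMSO.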

Read-out in experiment [7]: Fatty Acid-Binding Protein 1 (FABP1), FABP1 (gene 2168)
Nature of the experiment: LTEA_HepaRG_FABP1: Life Technologies and Expression Analysis (LTEA) Assay for Fatty Acid-Binding Protein 1 (FABP1) using HepaRG (AID 2283494). The method in brief:
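HepaRG, 48 h post-plating switched to serum-free induction medium, then dosed 48 h (duplicate, 8 pts, ≤100 uM, 0.5% DMSO). RNA → Fluidigm TaqMan qRT-PCR, FABP1 normed to ACTB/GAPDH/POLR2A. Bidirectional curve fit vs DMSO.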

Read-out in experiment [8]: Cytochrome P450 4A22 (Homo sapiens) (UniProt Q5TCH4)
Briefly: LTEA_HepaRG_CYP4A22: Life Technologies and Expression Analysis (LTEA) Assay for Cytochrome P450 4A22 (CYP4A22) using HepaRG (AID 2283495). Summed up: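 Concentration-response (8 points, max 100 uM, 0.5% DMSO) in human HepaRG liver cells after 48 h exposure. CYP4A22 mRNA by TaqMan qRT-PCR with housekeeping-gene normalization.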

Read-out in experiment [9]: Cytochrome P450 7A1 (Homo sapiens) (UniProt P22680)
Nature of the experiment: LTEA_HepaRG_CYP7A1: Life Technologies and Expression Analysis (LTEA) Assay for Cytochrome P450 7A1 (CYP7A1) using HepaRG (AID 2283496). Summed up:
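Gene expression endpoint in human HepaRG liver cells treated for 48 h with test chemicals (up to 100 uM, 0.5% DMSO). Values come from bidirectional concentration-response fitting versus DMSO.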

Read-out in experiment [10]: Glutathione S-Transferase (GSTA2), GSTA2 (gene 2939)
Nature of the experiment: LTEA_HepaRG_GSTA2: Life Technologies and Expression Analysis (LTEA) Assay for Glutathione S-Transferase (GSTA2) using HepaRG (AID 2283497). Summed up: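 HepaRG, 48 h dosing, 8-pt half-log CRC from 100 uM, 0.5% DMSO vehicle, n=2; RNA → Fluidigm TaqMan qRT-PCR; GSTA2 vs ACTB/GAPDH/POLR2A; gain/loss fit vs DMSO.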

Read-out in experiment [11]: growth arrest and DNA damage 45 (GADD45G), GADD45G (gene 10912)
Briefly: LTEA_HepaRG_GADD45G: Life Technologies and Expression Analysis (LTEA) Assay for growth arrest and DNA damage 45 (GADD45G) using HepaRG (AID 2283499). The method in brief: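 Concentration-response in HepaRG: 48 h dosing, 0.5% DMSO, highest level 100 uM. GADD45G expression by qRT-PCR, normalised to endogenous controls; bidirectional fit to DMSO.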

Read-out in experiment [12]: Glutamate-cysteine ligase regulatory (GCLM), GCLM (gene 2730)
Nature of the experiment: LTEA_HepaRG_GCLM: Life Technologies and Expression Analysis (LTEA) Assay for Glutamate-cysteine ligase regulatory (GCLM) using HepaRG (AID 2283500). The method in brief:
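Differentiated human HepaRG cells exposed 48 h in serum-free induction medium to 8-point half-log concentrations (top 100 uM, 0.5% DMSO), in duplicate. GCLM mRNA quantified by qRT-PCR, normalized to ACTB, GAPDH, POLR2A; bidirectional fitting versus DMSO.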

Read-out in experiment [13]: Heat shock 70 kDa protein 1 (HSPA1A), gene 3303
Briefly: LTEA_HepaRG_HSPA1A: Life Technologies and Expression Analysis (LTEA) Assay for Heat shock 70 kDa protein 1 (HSPA1A) using HepaRG (AID 2283502). Summed up:
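Differentiated human HepaRG cells in serum-free induction medium were exposed in duplicate for 48 h to eight concentrations (top 100 uM, half-log steps, 0.5% DMSO). HSPA1A mRNA was quantified by qRT-PCR, normalized to ACTB, GAPDH and POLR2A, and fitted bidirectionally against DMSO.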

Read-out in experiment [14]: Hypoxia-inducible factor 1-alpha (Homo sapiens) (UniProt Q16665)
Nature of the experiment: LTEA_HepaRG_HIF1A: Life Technologies and Expression Analysis (LTEA) Assay for Hypoxia-inducible factor 1 (HIF1A) Trancription factor using HepaRG (AID 2283503).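 Further: HIF1A transcript by TaqMan qRT-PCR normalized to ACTB GAPDH and POLR2A.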 The method in brief: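 HepaRG, 48 h exposure, 8-pt half-log series from 100 uM, 0.5% DMSO vehicle, duplicates. Readout: HIF1A transcript by qRT-PCR (Fluidigm array), housekeeping-normalised. Bidirectional curve fit vs DMSO baseline.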

Read-out in experiment [15]: 3-Hydroxy-3-Methylglutaryl-CoA Synthase 2 (HMGCS2), HMGCS2 (gene 3158)
Nature of the experiment: LTEA_HepaRG_HMGCS2: Life Technologies and Expression Analysis (LTEA) Assay for 3-Hydroxy-3-Methylglutaryl-CoA Synthase 2 (HMGCS2) using HepaRG (AID 2283504). The method in brief: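 This steatosis marker was read as HMGCS2 mRNA change in HepaRG cells treated 48 h with up to 100 uM chemical. Normalisation used housekeeping genes; activity in either direction was fitted relative to 0.5% DMSO vehicle.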

Read-out in another experiment: HGF (gene 3082)
Nature of the experiment: LTEA_HepaRG_HGF: Life Technologies and Expression Analysis (LTEA) Assay for Hepatocyte Growth Facto (HGF) using HepaRG (AID 2283505). Summed up:
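Using HepaRG monolayers kept in 0.5% DMSO, chemicals were tested in duplicate over eight half-log concentrations from 100 uM for 48 h. Endpoint: HGF mRNA change relative to DMSO, normalized to ACTB/GAPDH/POLR2A.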

Read-out in a further experiment: CYP4A11 (gene 1579)
Nature of the experiment: LTEA_HepaRG_CYP4A11: Life Technologies and Expression Analysis (LTEA) Assay for CYP4A11 using HepaRG (AID 2283486). Summed up: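 Human hepatic HepaRG cultures receive duplicate 48 h exposures across a concentration-response series topping at 100 uM. Expression changes in CYP4A11 are measured by qRT-PCR relative to DMSO controls.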

Read-out in experiment [16]: Glutathione S-transferase M3 (GSTM3), GSTM3 (gene 2947)
Nature of the experiment: LTEA_HepaRG_GSTM3: Life Technologies and Expression Analysis (LTEA) Assay for Glutathione S-transferase M3 (GSTM3) using HepaRG (AID 2283501). Summed up: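 Expression of GSTM3 is determined by qRT-PCR in human liver HepaRG cells treated 48 h with an 8-point half-log range from 100 uM in 0.5% DMSO.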

Sequence of Cytochrome P450 3A4 (Homo sapiens) (P08684 whole entry, looked up): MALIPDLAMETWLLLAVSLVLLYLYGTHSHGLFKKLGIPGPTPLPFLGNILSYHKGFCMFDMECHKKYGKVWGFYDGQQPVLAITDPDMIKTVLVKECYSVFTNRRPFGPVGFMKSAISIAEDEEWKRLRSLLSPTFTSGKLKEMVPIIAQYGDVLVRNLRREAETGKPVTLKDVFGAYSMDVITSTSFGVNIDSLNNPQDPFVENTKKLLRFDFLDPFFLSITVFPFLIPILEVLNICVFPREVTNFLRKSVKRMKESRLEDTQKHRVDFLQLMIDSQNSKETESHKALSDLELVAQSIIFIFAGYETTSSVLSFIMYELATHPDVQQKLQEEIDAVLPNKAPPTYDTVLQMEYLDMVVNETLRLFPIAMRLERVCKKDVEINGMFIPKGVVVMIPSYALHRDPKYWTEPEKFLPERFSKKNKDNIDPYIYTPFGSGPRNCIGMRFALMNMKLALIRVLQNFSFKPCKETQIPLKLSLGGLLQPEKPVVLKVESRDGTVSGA
Sequence of Hypoxia-inducible factor 1-alpha (Homo sapiens) (Q16665 whole entry, looked up): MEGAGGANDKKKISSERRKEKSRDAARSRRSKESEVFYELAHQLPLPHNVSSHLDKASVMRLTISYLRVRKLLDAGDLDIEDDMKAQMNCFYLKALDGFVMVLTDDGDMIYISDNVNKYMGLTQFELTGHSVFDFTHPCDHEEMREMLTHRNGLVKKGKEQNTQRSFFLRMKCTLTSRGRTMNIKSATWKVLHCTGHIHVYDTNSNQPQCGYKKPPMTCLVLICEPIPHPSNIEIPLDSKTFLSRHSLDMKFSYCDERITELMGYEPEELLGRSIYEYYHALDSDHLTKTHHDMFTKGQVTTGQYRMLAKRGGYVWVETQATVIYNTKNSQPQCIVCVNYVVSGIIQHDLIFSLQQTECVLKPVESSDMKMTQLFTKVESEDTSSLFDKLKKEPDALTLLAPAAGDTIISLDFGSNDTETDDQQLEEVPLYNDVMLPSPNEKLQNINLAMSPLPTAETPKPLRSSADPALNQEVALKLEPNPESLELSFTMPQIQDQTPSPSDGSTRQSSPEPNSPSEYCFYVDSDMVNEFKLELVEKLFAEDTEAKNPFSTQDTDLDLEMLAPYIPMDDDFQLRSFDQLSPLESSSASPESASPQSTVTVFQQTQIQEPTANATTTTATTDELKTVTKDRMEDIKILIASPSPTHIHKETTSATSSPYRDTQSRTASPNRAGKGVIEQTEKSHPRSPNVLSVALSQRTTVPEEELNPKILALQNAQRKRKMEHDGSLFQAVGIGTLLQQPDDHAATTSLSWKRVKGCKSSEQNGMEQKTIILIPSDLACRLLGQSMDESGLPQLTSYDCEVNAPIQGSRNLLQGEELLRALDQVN
Sequence of Cytochrome P450 3A7 (Homo sapiens) (P24462 whole entry, looked up): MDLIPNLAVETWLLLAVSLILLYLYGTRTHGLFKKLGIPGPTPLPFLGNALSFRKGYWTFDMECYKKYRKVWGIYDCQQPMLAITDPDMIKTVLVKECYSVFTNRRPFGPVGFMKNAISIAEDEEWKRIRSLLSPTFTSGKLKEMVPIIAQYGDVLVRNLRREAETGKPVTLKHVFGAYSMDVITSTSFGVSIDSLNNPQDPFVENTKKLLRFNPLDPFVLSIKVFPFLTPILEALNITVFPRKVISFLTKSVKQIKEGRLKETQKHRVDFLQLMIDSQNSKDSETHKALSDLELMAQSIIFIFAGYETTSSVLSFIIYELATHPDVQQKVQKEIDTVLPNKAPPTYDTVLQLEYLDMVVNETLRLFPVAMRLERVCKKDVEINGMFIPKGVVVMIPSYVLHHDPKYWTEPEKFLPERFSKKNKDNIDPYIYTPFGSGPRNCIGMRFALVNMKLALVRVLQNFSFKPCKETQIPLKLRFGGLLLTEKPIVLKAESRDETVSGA

Take `CC(C)(c1ccccc1)c1ccc(O)cc1`: the outcome in experiment [1], in experiment [2], in experiment [3], in [4], in experiment [5] and in experiment [6] was inactive. Besides, the result (with CYP3A5 (gene 1577); in experiment [7]; in experiment [8]; in experiment [11]; in experiment [12]; in [13]) was inactive. Further, the compound was called inactive in [14] and in [15]. Besides, the half-maximal activity concentration (AC50) in experiment [9] was 88.7 µM (active); in [10], 87.3 µM (active); with HGF (gene 3082), 83.2 µM (active).

For the compound `C=CC(N)=O`, the compound was called inactive (in the experiment with CYP4A11 (gene 1579); in [2]; in [3]; in experiment [4]; in experiment [5]; in [6]). Also, the outcome (with CYP3A5 (gene 1577); in [7]; in experiment [8]; in experiment [9]; in experiment [10]; in experiment [12]) was inactive. The outcome (in [13]; in experiment [14]; in [15]; with HGF (gene 3082)) was inactive.

In the case of `CCSC(=O)N(CC)C1CCCCC1`, the call (with CYP4A11 (gene 1579); in [1]; in [2]; in [3]; in experiment [4]; in experiment [5]) was inactive. Also, the compound was called inactive (in experiment [6]; with CYP3A5 (gene 1577); in [7]; in [8]; in experiment [10]; in [12]). In addition, the outcome (in [16]; in experiment [13]; in [14]; in experiment [15]; in the experiment with HGF (gene 3082)) was inactive.

In the case of `c1ccc(-c2ccccc2)cc1`, the call (with CYP4A11 (gene 1579); in experiment [1]; in [2]; in experiment [4]; in experiment [5]; in experiment [6]) was inactive. Moreover, the compound was called inactive (in the experiment with CYP3A5 (gene 1577); in experiment [7]; in experiment [10]; in experiment [11]; in experiment [12]; in [13]). The result (in experiment [14]; in [15]; with HGF (gene 3082)) was inactive.

Turning to `ClC1=C(Cl)[C@]2(Cl)[C@@H]3[C@H]4C[C@H]([C@@H]5O[C@H]45)[C@@H]3[C@@]1(Cl)C2(Cl)Cl`, the AC50 in the experiment with CYP4A11 (gene 1579) was 24.6 µM (active); in experiment [2], 50 µM (active); in experiment [6], 2.94 µM (active); in experiment [7], 1.86 µM (active); in experiment [8] it was 32.5 µM (active); in experiment [9], 17.4 µM (active). Besides, the AC50 was 32.6 µM (active) in experiment [10] and 30.5 µM (active) in experiment [15]. In addition, the call (in [3]; in [4]; in [5]; with CYP3A5 (gene 1577); in experiment [12]; in experiment [13]) was inactive. For the same compound, the compound was called inactive (in experiment [14]; with HGF (gene 3082)).
